HttQ103 aggreg = qHTS Multiplex Assay to Identify Dual Action Probes in a Cell Model of Huntington: Aggregate Formation (GFP); 220,000 compounds, 1.1% hits; PC12 HttQ103-GFP aggregates, Acumen cytometry, 40 h; Potency, µM (doses to about 46.1 µM), without a hit: at the top dose activity change, negative = inhibition, actives largely listed as inhibitors; active = well fitted curve in the direction sought with a large enough effect; inconclusive = small, poorly fitted or top-dose-only effect, or another doubt; inactive = no such curve, though single readings can be large; an effect the other way counts as inactive or inconclusive; note: % is set by controls: 0 for no effect and ±100 for the full control effect; nearly all actives have a fitted effect of over 60% in size
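Ecdysone-promoter PC12 model expressing HTT exon 1 Q103 fused to GFP, induced by tebufenozide at 100 nM final. Compounds titrated; aggregates sized 1–25 µm scored on a 488 nm laser cytometer.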
ALDH1A1 inh = qHTS Assay for Inhibitors of Aldehyde Dehydrogenase 1 (ALDH1A1) | Aldehyde dehydrogenase 1A1 (Homo sapiens), P00352 | Purified ALDH1A1, NADH fluorescence, propionaldehyde substrate | Potency, µM (titrated, usually from 75.3 µM), for the others: at the highest dose activity, negative = inhibition, most hits filed as inhibitors | 220,000 compounds, 7.3% hits | AID 1030, 2008;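 note: plate controls were no enzyme wells and a reference inhibitor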
Target sequence (P00352 whole entry, looked up): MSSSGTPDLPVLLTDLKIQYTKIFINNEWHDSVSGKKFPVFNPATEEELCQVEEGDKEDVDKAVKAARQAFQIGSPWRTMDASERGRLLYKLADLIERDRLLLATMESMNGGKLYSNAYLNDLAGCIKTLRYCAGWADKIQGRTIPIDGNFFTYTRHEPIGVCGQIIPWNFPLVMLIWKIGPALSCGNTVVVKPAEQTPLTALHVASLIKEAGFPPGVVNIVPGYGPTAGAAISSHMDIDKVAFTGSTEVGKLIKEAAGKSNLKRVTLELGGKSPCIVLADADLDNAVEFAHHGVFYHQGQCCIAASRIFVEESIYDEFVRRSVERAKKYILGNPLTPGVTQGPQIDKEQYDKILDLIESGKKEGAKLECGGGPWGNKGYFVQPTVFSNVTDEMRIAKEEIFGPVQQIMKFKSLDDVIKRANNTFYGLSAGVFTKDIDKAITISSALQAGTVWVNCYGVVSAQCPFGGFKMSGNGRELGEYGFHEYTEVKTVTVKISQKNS
HTT cytoprotect = qHTS Multiplex Assay to Identify Dual Action Probes in a Cell Model of Huntington: Cytoprotection (ATP); 230,000 compounds, 0.14% hits; PC12 HTT-Q103 induced, cytoprotection, ATP luminescence, 40 h; Potency, µM (top dose mostly 56.4 µM), inactives show cytoprotection (ATP increase), most hits filed as activators; active = well fitted curve in the direction sought with a large enough effect; inconclusive = small, poorly fitted or top-dose-only effect, or another doubt; inactive = no such curve, though single readings can be large; an effect the other way counts as inactive or inconclusive; note: % of control where 0% means no effect; nearly all actives have a fitted effect of over 45% in size
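Quantitative HTS on tebufenozide-induced (100 nM) PC12 cells expressing HTTQ103 exon 1–GFP; compounds tested as a concentration series; survival measured via cellular ATP.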
HPGD inh = qHTS Assay for Inhibitors of HPGD (15-Hydroxyprostaglandin Dehydrogenase); purified HPGD, NADH fluorescence kinetic, PGE2 substrate; Potency, µM, without a hit: top-dose activity change, negative = inhibition, actives largely listed as inhibitors; 150,000 compounds, 4.3% hits; AID 894, 2007; note: % is set by controls: 0 for no effect and ±100 for the full control effect
Target sequence (P15428 whole entry, looked up): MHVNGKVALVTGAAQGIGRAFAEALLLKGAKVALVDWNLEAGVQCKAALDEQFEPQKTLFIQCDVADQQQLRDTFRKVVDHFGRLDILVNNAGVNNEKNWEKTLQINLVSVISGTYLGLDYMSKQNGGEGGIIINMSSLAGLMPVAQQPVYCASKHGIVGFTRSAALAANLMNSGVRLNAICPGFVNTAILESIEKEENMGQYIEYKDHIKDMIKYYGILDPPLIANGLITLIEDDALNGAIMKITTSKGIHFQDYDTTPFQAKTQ
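NADH formation kinetics: reaction with 30 uM PGE2 and 1 mM NAD+ (final), 20 nM enzyme, Tris-HCl pH 8 with Tween 20, after 15 min compound preincubation at room temperature. Fluorescence change, last versus first of five reads.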
Lamin A splicing = qHTS Assay for Modulators of Lamin A Splicing; HeLa LMNA splicing GFP/RFP minigene ratio, 48 h; Potency, µM (titrated, usually from 46.1 µM), for the others: at the top dose ratio change, negative = inhibition, usual class: inhibitors; 200,000 compounds, 0.01% hits; AID 1487, 2009; active = well fitted inhibition curve with a large enough effect in the signal ratio, with a control signal flat, not every such curve was filed as active; inconclusive = small, poorly fitted or top-dose-only effect, or effect the other way, or a change in a side signal; the % refers to the signal ratio; note: % is set by controls: 0 for no effect and ±100 for the full control effect
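Read-out is the ratio of GFP to DsRed2 object intensity, acquired by 488 nm laser-scanning cytometry on HeLa lamin A-EGFP minigene reporter cells. Compound incubation 48 hrs at 37 °C in Opti-MEM with 2% FBS; DMSO 0.5% final.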
Starred values were filed as active, the others as inactive; ? = inconclusive; nt = no result shown; [ ] = dose if it differs, or a comment. Most compounds without a hit are left out; they make up all but 8.8% or so of the library. Unless noted, calls come from the whole dose curve; as a rule, active = well fitted inhibition curve with a large enough effect (not every such curve was filed as active); inconclusive = small, poorly fitted or top-dose-only effect, or another doubt; inactive = no such curve, though single readings can be large or run the other way. Potency is the fitted concentration of half-maximal effect.

SMILES | HttQ103 aggreg | ALDH1A1 inh | HTT cytoprotect | HPGD inh | Lamin A splicing
CCNc1ccc(S(=O)(=O)N(C)C)cc1NCC(=O)Nc1ccc(Br)cc1F | 6% | -1% | 25%[10 µM] | -22% | ?
O=C(O)c1ccc(NS(=O)(=O)/C=C/c2ccccc2)cc1O | 11% | 10µM* | 0% | -21% | 7%
O=C(NCc1ccco1)c1cc2sccc2n1Cc1ccccc1 | ? | ? | 6%[10 µM] | 16µM* | ?
CC1(C)Cc2c(sc3c2c(=O)n(Cc2ccccc2)c2nncn32)CO1 | 0% | 4% | 1%[10 µM] | -13% | 5%
Cc1ccc(S(=O)(=O)NCC(c2ccc(N(C)C)cc2)N2CCCC2)cc1 (stereo not given) | nt | nt | nt | nt | -19%[46 µM]
CN(Cc1ccco1)c1ncncc1-c1ccccc1C(F)(F)F | nt | -3% | 27% | nt | -4%
CC(NC(=S)Nc1c(Br)cccc1OC(F)F)C(C)(C)C (stereo not given) | ? | -2% | 1%[10 µM] | -5% | 3%
CC(C)(C)c1[nH]nc2c1C(c1ccc(OC(=O)c3ccco3)cc1)C(C#N)=C(N)O2 (stereo not given) | 6% | 4.5µM* | 4% | -17% | 15%
CC(C)C(NC(=O)CN(c1cccc(F)c1)S(C)(=O)=O)C(C)C | 8% | 35µM* | 4%[1.9 µM] | -2% | -2%
O=C(CC(Nc1cccc(Cl)c1Cl)C(=O)O)c1ccccc1 (stereo not given) | 10%[9.22 µM] | 0.35µM* | 20% | nt | nt
O=C(Nc1ccccc1Cc1ccccc1)c1ccccc1NS(=O)(=O)c1ccc(Cl)s1 | 2.5µM* | -2% | nt | -1% | ?
Cc1ccc(/C=N/NC(=O)CSc2nnc(-c3ccc(Cl)cc3)n2-c2ccc(Cl)cc2)o1 | 8% | 10µM* | 10%[10 µM] | -4% | 19%
CCN1C(=O)C(CC(=O)Nc2ccc(OC)cc2)N(CCc2ccc(OC)cc2)C1=S (stereo not given) | ? | 2.2µM* | -121% | nt | -18%[9.22 µM]
COc1ccc(C(=O)Nc2cc(C(F)(F)F)ccc2-n2cnc3ccccc32)cc1 | -21% | ? | 4%[10 µM] | -2% | -10%
COc1cccc(N2C(C(C)=O)=NN(c3ccccc3)C2c2ccc(N3CCOCC3)cc2)c1 (stereo not given) | 11µM* | 14µM* | nt | -7% | ?
O=C(CC(=O)c1ccncc1)c1ccccc1 | nt | 3.5µM* | 9%[10 µM] | 3.5µM* | nt
Cc1ccsc1/C=C1\SC(N2CC(C)OC(C)C2)=NC1=O (stereo not given) | 2% | 18µM* | ? | -16% | -18%
COc1ccc(C)cc1NC(=O)c1ccc(=O)n(Cc2ccccc2)c1 | nt | nt | nt | nt | 16%[46 µM]
Cc1c(Cl)cccc1NC(=O)C(=O)NCC(c1cccnc1)N1CCN(c2ccccc2)CC1 (stereo not given) | nt | nt | nt | nt | 21%[46 µM]
CO[C@@H]1/C=C\O[C@]2(C)Oc3c(C)c(O)c4c(O)c(c(/C=N\N5CCN(C)CC5)c(O)c4c3C2=O)NC(=O)/C(C)=C\C=C/[C@H](C)[C@H](O)[C@H](C)[C@H](O)[C@H](C)[C@H](OC(C)=O)[C@@H]1C | nt | nt | 0% | nt | nt
Nc1ccc(Cl)c(S(=O)(=O)Nc2ccc(Cl)cc2)c1 | -7%[9.22 µM] | nt | -17%[10 µM] | nt | nt
O=C(NCc1ccccc1Cl)C1CCC(CNS(=O)(=O)c2ccc(Cl)cc2)CC1 (stereo not given) | nt | nt | nt | nt | 19%[46 µM]
Cc1cc(C(=O)Nc2sc3c(c2C#N)CCC(C)C3)no1 (stereo not given) | -4% | ? | -20%[0.074 µM] | -14% | -11%
Cc1ccc(N/C(N)=N/c2nc(C)cc(N3CCCCC3)n2)c(C)c1 | 13µM* | -1% | -44% | nt | nt
COc1ccc(OC)c2sc(N(Cc3cccnc3)C(=O)c3ccc(C(C)=O)cc3)nc12 | nt | nt | nt | nt | -10%[46 µM]
SMILES | HttQ103 aggreg | ALDH1A1 inh | HTT cytoprotect | HPGD inh | Lamin A splicing
O=C(Nc1nc2ccc(S(=O)(=O)N3CCCCC3)cc2s1)C1CCCO1 (stereo not given) | -2% | ? | -25% | -6% | -7%
O=c1[nH]cnc2scc(C3COc4ccccc4O3)c12 (stereo not given) | -28% | 2% | 23%[0.074 µM] | -17% | -2%
COc1ccc(CCNC(=S)NC(=O)c2ccccc2)cc1C | 3%[9.22 µM] | nt | 19%[10 µM] | nt | nt
COc1cccc(CNc2cccc3cccnc23)c1O | ? | ? | 8%[1.9 µM] | 32µM* | 8%
Cc1nn(CCC#N)c2nc(-c3ccccc3)cc(C(F)(F)F)c12 | ? | ? | -1% | ? | 17%
Cc1ccc(-n2c(Cc3noc4ccccc34)n[nH]c2=S)cc1 | -12% | 14µM* | 1% | nt | nt
COc1cccc(CNC(=O)c2sc3nc4n(c(=O)c3c2C)CCC4)c1 | nt | nt | nt | nt | 22%[46 µM]
O=S(=O)(c1ccc(F)cc1)c1nc(-c2ccccc2F)oc1N1CCCCC1 | -25% | 5µM* | -12% | -6% | 3%
CC(=O)Nc1ccc(S(=O)(=O)NCCNc2ccccc2[N+](=O)[O-])cc1 | 9% | 4.5µM* | -32% | nt | nt
CC(=O)Nc1ccc(S(=O)(=O)n2nc(-c3ccc(C)cc3)nc2N)cc1 | -6% | 5% | -13% | 6.3µM* | ?
Fc1cc(F)c(C2SCCN2C(=S)Nc2cccc(C(F)(F)F)c2)c(F)c1 (stereo not given) | 14%[9.22 µM] | 14µM* | 14%[10 µM] | nt | nt
CCn1cc[n+](C)c1P(c1ccccc1)c1ccccc1 | ? | 8% | 10%[1.9 µM] | 25µM* | ?
O=C(CSc1nnc(-c2ccco2)n1Cc1ccccc1)NCc1ccccc1 | 0% | -4% | 22%[10 µM] | -19% | -3%
Cc1cccc(NC(=S)NCc2ccc(F)cc2)c1 | 16% | ? | nt | -29% | ?
Cc1cccc(Cn2c(NCCO)nc3c2c(=O)n(C)c(=O)n3C)c1 | ? | ? | -8%[10 µM] | -15% | ?
CN(Cc1nc(-c2cccnc2)no1)S(=O)(=O)c1ccc(Br)cc1 | 22µM* | 4% | -18%[10 µM] | ? | -10%
COc1ccc(N2C(=O)CSC23CCCCC3)cc1 | -17% | 14µM* | -3% | -16% | -10%
CC1=NN2C(=N)/C(=C\c3ccc(SCc4ccccc4)o3)C(=O)N=C2S1 | 5% | -16% | -26% | -22% | 11%
COc1cnn(-c2cc(Oc3ccc(C)cc3)ncn2)c(=O)c1Cl | -4% | 13µM* | -15% | -6% | 0%
O=C(NC(=S)N1CCCc2ccccc21)c1ccco1 | 1%[9.22 µM] | ? | -33% | nt | -13%[46 µM]
CCOC(=O)C1(Cc2ccc(OC)cc2)CCN(S(C)(=O)=O)CC1 | 1%[9.22 µM] | 18% | 6%[10 µM] | nt | nt
COc1cc(OC)c(NC(=O)NCc2cccn2Cc2ccccc2)cc1Cl | nt | nt | nt | nt | 13%[46 µM]
COc1cccc(/C=C2\SC(=S)N(N3CCOCC3)C2=O)c1OC | 19% | 14µM* | 3%[1.9 µM] | -9% | 5%
Cc1ccccc1-c1ccc2ncnc(NCc3cccs3)c2c1 | nt | ? | -188% | nt | ?
O=C(CCC1N=C2c3ccccc3N=C(SCc3cccc(Cl)c3)N2C1=O)NCc1cccs1 (stereo not given) | nt | nt | nt | nt | -7%[46 µM]
CCOC(=O)C1=C(C)C(c2ccccc2)NC(=S)N1 (stereo not given) | 14% | 2.5µM* | -15% | 2% | -3%
